The OligoGym collection
Further: reference of the scale not given here.

Each sequence was assayed against HAX1 (assay: pooled miR-30 sensor sort-seq; sequence = guide strand). Details: shRNA.
TCACTGTCCACCACAGTCCGGC was tested, and the sensor-assay potency score (higher = more potent) was -0.474. TAGGACTGCTATCTGCTTCGTG gave a sensor-assay potency score (higher = more potent) of 0.298. In the case of TATTGAAATCTCGTACTAGGTC, the sensor-assay potency score (higher = more potent) is reported as -0.361. In the case of TTATCGTGGAAACGTATCCCTC, the sensor-assay potency score (higher = more potent) is reported as -1.22. With ACTTCTTGCATCACTCTCCAAG the sensor-assay potency score (higher = more potent) was -1.46. For TACTAGGTCATCAAAGCCGAAG, the sensor-assay potency score (higher = more potent) was -1.1. In the case of TACTTAAGCATTGAGTCCCGAA, the sensor-assay potency score (higher = more potent) is reported as -0.493. TGCTATTGAAATCTCGTACTAG showed a sensor-assay potency score (higher = more potent) of 0.119. With TTAGTGATCTTGGTCACAGAGA the sensor-assay potency score (higher = more potent) was -0.982. TTACTGTAGTCTCTGTCCGGCC gave a sensor-assay potency score (higher = more potent) of -0.884. TTCACTATTCCACATATCCAAG gave a sensor-assay potency score (higher = more potent) of -1.52. Sequence TTGGTCACAGAGATGCTCTTGA has a sensor-assay potency score (higher = more potent) of 0.864.

Each sequence was assayed against HBA1 in the same assay as above. Details: shRNA.
ACGGGGGTACGGGTGCAGGAAG was tested, and the sensor-assay potency score (higher = more potent) was -2.14. CAGGAAGGGGAGGAGGGGCTGG showed a sensor-assay potency score (higher = more potent) of -1.95. Sequence TACGGGTGCAGGAAGGGGAGGA has a sensor-assay potency score (higher = more potent) of -0.675. Sequence AAGGGGCAAGAAGCATGGCCAC has a sensor-assay potency score (higher = more potent) of -1.79. Sequence AAGACCACGGGGGTACGGGTGC has a sensor-assay potency score (higher = more potent) of -0.867. In the case of AAAGACCACGGGGGTACGGGTG, the sensor-assay potency score (higher = more potent) is reported as -1.54. For ACCACGGGGGTACGGGTGCAGG, the sensor-assay potency score (higher = more potent) was -2.46. TTCAAAGACCACGGGGGTACGG was tested, and the sensor-assay potency score (higher = more potent) was -1.1. TCAAAGACCACGGGGGTACGGG showed a sensor-assay potency score (higher = more potent) of -0.714.

What follows are sequences tested against HBA2 in the same assay as above. Details: shRNA.
Work on TTCAAAGACCAGGAAGGGCCGG yielded a sensor-assay potency score (higher = more potent) of -0.416. AAGTAGGTCTTGGTGGTGGGGA showed a sensor-assay potency score (higher = more potent) of -0.536. AGGAAGGGCCGGTGCAAGGAGG was tested, and the sensor-assay potency score (higher = more potent) was -2.16. In the case of AAGACCAGGAAGGGCCGGTGCA, the sensor-assay potency score (higher = more potent) is reported as -1.15. AAGGGCCGGTGCAAGGAGGGGA was tested, and the sensor-assay potency score (higher = more potent) was -0.735. Work on AGACCAGGAAGGGCCGGTGCAA yielded a sensor-assay potency score (higher = more potent) of -1.65. Work on TTTATTCAAAGACCAGGAAGGG yielded a sensor-assay potency score (higher = more potent) of -0.785. Sequence TTGGGAGGCCCAGCGGGCAGGA has a sensor-assay potency score (higher = more potent) of -2. AAGTTGACCGGGTCCACCCGAA was tested, and the sensor-assay potency score (higher = more potent) was -0.435. For AGGGCCGGTGCAAGGAGGGGAG, the sensor-assay potency score (higher = more potent) was -1.98. TGGCTTAGGAGCTTGAAGTTGA showed a sensor-assay potency score (higher = more potent) of -0.42. TTATTCAAAGACCAGGAAGGGC showed a sensor-assay potency score (higher = more potent) of -1.06. In the case of TATTCAAAGACCAGGAAGGGCC, the sensor-assay potency score (higher = more potent) is reported as -0.938. For TGCAAGGAGGGGAGGAGGGCCC, the sensor-assay potency score (higher = more potent) was -1.68. In the case of TCAAAGACCAGGAAGGGCCGGT, the sensor-assay potency score (higher = more potent) is reported as 0.259.

Each sequence was assayed against HBB in the same assay as above. Details: shRNA.
In the case of AACAGCATCAGGAGTGGACAGA, the sensor-assay potency score (higher = more potent) is reported as -1.35. TTTAGTAGTTGGACTTAGGGAA gave a sensor-assay potency score (higher = more potent) of 0.165. For TTTGCCAAAGTGATGGGCCAGC, the sensor-assay potency score (higher = more potent) was -0.758. With ATTCTTTGCCAAAGTGATGGGC the sensor-assay potency score (higher = more potent) was -0.706.
